Assay results reported in the supplement of paper PMC10338343.
± gives the standard deviation.

Tested on: MILI (PIWIL2) piRISC loaded with L1MC piRNA (26 nt)
Assay: pre-steady-state target cleavage rate (min^-1); guide: L1MC piRNA 5'p-UAACUAAAUACUAUGCAAGCUGUAGG; higher = faster piRNA-guided slicing of the target
Details: auxiliary factor: 500 nM mouse GTSF1
Summary of the method: (§1)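 The pre-steady-state cleavage rate came from a burst-and-steady-state fit to pooled data from three Cleave-'n-Seq trials, in which uncleaved targets were sequenced and normalised to depth and to weakly complementary targets. Each reaction held 0.1 nM transcribed, DNA-blocked target RNA library and 1 nM active affinity-purified piRISC carrying one synthetic guide, with or without 500 nM GTSF1 partner protein, in HEPES–potassium acetate buffer at 33 °C for 0–8 or 0–960 min. k3 was capped at 0.0001 min^-1.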

Sequence	pre-steady-state target cleavage rate
UCCUGCUACAGCUUGCAUAGUAUUUAGUAA	0.182 ± 0.024
UCCUCCUACUGCUUGCAUAGUAUUUACUUA	0.0701 ± 0.013
UCCUCCUACAGCUUGCAUAGUAAUUACAAA	0.18 ± 0.039
UCCUGGAAGAGCUUGCAUAGUAUUUACAAA	0.0536 ± 0.02
UCCUGGAUCAGCUUGCAUUGUAUUUAGAAA	0.0362 ± 0.013
UCCUGCUACAGCUUGCAUAGUAUUUUCUAA	0.0874 ± 0.021
UCCUGGUACAGCUUGCAUACUAUUUAGUAA	0.0573 ± 0.023
UCCUGGAACAGCUUGCAUAGUAUUUUGAUA	0.0833 ± 0.019
UCCUGGUACAGCUUGCAUAGUAUUAUCUAA	0.0327 ± 0.012
UCCUGCUACAGCUUGCAUAGUAUAAUGAAA	0.0499 ± 0.018
UCCUGGAACAGCUUGCAUAUUAUUUAGUUA	0.0696 ± 0.008
UCCUCCUACAGCUUGCAUACUAUUUAGAAA	0.136 ± 0.043
UCCUCCUACAGCAAGCAUAGUAUUUAGUAA	0.238 ± 0.02
UCCUCCAACAGCUUGCAUAGUAUUUACUUA	0.122 ± 0.022
UCCUCCUACAGCUUGCAUAGUAUUUAGUGA	0.186 ± 0.034
UCCUCCUACAGCUUGCAUAGUAUGUUAGUUA	0.126 ± 0.022
UCCUGCUACAGCUUGCUAUAGUAUUUAGUUA	0.05 ± 0.017
UCCUGCUACAGCUUGCAUAGUAUUUUGAAA	0.112 ± 0.029
UCCUCCUACAGGUUGCAUAGUAUUUUCAAA	0.0497 ± 0.013
UCCUGGAUCAGCUUGCAUAGUAAUUAGAAA	0.0807 ± 0.02

Sequence	pre-steady-state target cleavage rate
UCCUGGAUCAGCUUGCAUAGAAUUUAGAUA	0.0147 ± 0.0059
UCCUCCUAGAGCUUGCAUAGUAUUUAGAAA	0.069 ± 0.016
UCCUGGUACAGCUUGCAUAGUAUUCAGUUA	0.058 ± 0.017
UCCUGCUACAGCUUGCUUAGUAUUUAGAAA	0.0602 ± 0.019
UCCUCCUACAGCUUGCAUAGAAUUUAGUAA	0.148 ± 0.035
UCCUGGAACACCUUGCAUAGUAUAUAGUUA	0.189 ± 0.033
UCCUGGAUCAGCUUGCACUAGUAUUUAGUUA	0.00868 ± 0.0048
UCCUGGAACAGCUUGCAUUGUAUUUUGUUA	0.102 ± 0.013
UCCUGCUACAGCUUGCUUAGUAUUUAGAUA	0.0729 ± 0.015
UCCUGGAUCAGCUUGCAUAGUAUAAAGUAA	0.11 ± 0.024
UCCUGCUACAGGAUGCAUAGUAUUUAGAAA	0.0163 ± 0.0074
UCCUGGAUGUGCUUGCAUAGUAUUUGAGUUA	0.123 ± 0.024
UCCUGCUACAGCAUGCAUAGUAUUUAGAAA	0.188 ± 0.041
UCCUGCUACAGCUUGCAUAGUAUUUUGAUA	0.142 ± 0.037
UCCUGGAACAGCUUCCAUAGUAUUUAGUAA	0.0767 ± 0.03
UCCUGGAUGUGCUUGCAUAGUAUUUAGCUUA	0.113 ± 0.028
UCCUCCUACAGCUUGCAUACUAUUUACAAA	0.0449 ± 0.012
UCCUGGAUGAGCUUGCAUAGUAUUUACUAA	0.00674 ± 0.0044
UCCUGCUACACCUUCCAUAGUAUUUAGUUA	0.0271 ± 0.013
UCCUGCUACAGCUUGCAGUAGUAUUUAGUUA	0.00973 ± 0.0053

Tested on: EfPiwi piRISC loaded with L1MC piRNA (26 nt)
Assay: pre-steady-state target cleavage rate (min^-1); auxiliary factor: 500 nM Ephydatia muelleri Gtsf1; guide: L1MC piRNA 5'p-UAACUAAAUACUAUGCAAGCUGUAGG; MIWI and MILI are mouse PIWI proteins and EfPiwi is from a freshwater sponge; tags in brackets are library labels; higher = faster piRNA-guided slicing of the target
Details: not given
Summary of the method: as §1

Sequence	pre-steady-state target cleavage rate
UCCUGCUACAGCUUGCAUAGUAUUUAGUAA	0.00553 ± 0.0022
UCCUCCUACUGCUUGCAUAGUAUUUACUUA	0.00299 ± 0.0029
UCCUCCUACAGCUUGCAUAGUAAUUACAAA	0.00353 ± 0.0025
UCCUGGAAGAGCUUGCAUAGUAUUUACAAA	0.00396 ± 0.0018
UCCUGGAUCAGCUUGCAUUGUAUUUAGAAA	0.00264 ± 0.0021
UCCUGCUACAGCUUGCAUAGUAUUUUCUAA	0.00646 ± 0.0026
UCCUGGUACAGCUUGCAUACUAUUUAGUAA	0.00327 ± 0.0023
UCCUGGAACAGCUUGCAUAGUAUUUUGAUA	0.00265 ± 0.0024
UCCUGGUACAGCUUGCAUAGUAUUAUCUAA	0.00312 ± 0.0027
UCCUGCUACAGCUUGCAUAGUAUAAUGAAA	0.00473 ± 0.0032
UCCUGGAACAGCUUGCAUAUUAUUUAGUUA	0.0169 ± 0.0055
UCCUCCUACAGCUUGCAUACUAUUUAGAAA	0.00366 ± 0.0019
UCCUCCUACAGCAAGCAUAGUAUUUAGUAA	0.00371 ± 0.0026
UCCUCCAACAGCUUGCAUAGUAUUUACUUA	0.00475 ± 0.0037
UCCUCCUACAGCUUGCAUAGUAUUUAGUGA	0.00553 ± 0.0017
UCCUCCUACAGCUUGCAUAGUAUGUUAGUUA	0.00459 ± 0.0021
UCCUGCUACAGCUUGCUAUAGUAUUUAGUUA	0.0075 ± 0.002
UCCUGCUACAGCUUGCAUAGUAUUUUGAAA	0.0045 ± 0.0018
UCCUCCUACAGGUUGCAUAGUAUUUUCAAA	0.00306 ± 0.0021
UCCUGGAUCAGCUUGCAUAGUAAUUAGAAA	0.00582 ± 0.0028

Sequence	pre-steady-state target cleavage rate
UCCUGGAUCAGCUUGCAUAGAAUUUAGAUA	0.0036 ± 0.0019
UCCUCCUAGAGCUUGCAUAGUAUUUAGAAA	0.00517 ± 0.0019
UCCUGGUACAGCUUGCAUAGUAUUCAGUUA	0.00472 ± 0.0022
UCCUGCUACAGCUUGCUUAGUAUUUAGAAA	0.00409 ± 0.0022
UCCUCCUACAGCUUGCAUAGAAUUUAGUAA	0.00443 ± 0.0022
UCCUGGAACACCUUGCAUAGUAUAUAGUUA	0.0051 ± 0.0035
UCCUGGAUCAGCUUGCACUAGUAUUUAGUUA	0.00365 ± 0.0027
UCCUGGAACAGCUUGCAUUGUAUUUUGUUA	0.00509 ± 0.0026
UCCUGCUACAGCUUGCUUAGUAUUUAGAUA	0.00495 ± 0.0028
UCCUGGAUCAGCUUGCAUAGUAUAAAGUAA	0.00455 ± 0.0038
UCCUGCUACAGGAUGCAUAGUAUUUAGAAA	0.00248 ± 0.0014
UCCUGGAUGUGCUUGCAUAGUAUUUGAGUUA	0.0118 ± 0.0069
UCCUGCUACAGCAUGCAUAGUAUUUAGAAA	0.00416 ± 0.0014
UCCUGCUACAGCUUGCAUAGUAUUUUGAUA	0.00307 ± 0.0023
UCCUGGAACAGCUUCCAUAGUAUUUAGUAA	0.00376 ± 0.0014
UCCUGGAUGUGCUUGCAUAGUAUUUAGCUUA	0.00517 ± 0.003
UCCUCCUACAGCUUGCAUACUAUUUACAAA	0.0038 ± 0.0031
UCCUGGAUGAGCUUGCAUAGUAUUUACUAA	0.00198 ± 0.002
UCCUGCUACACCUUCCAUAGUAUUUAGUUA	0.00334 ± 0.0022
UCCUGCUACAGCUUGCAGUAGUAUUUAGUUA	0.0051 ± 0.0024
